# Test results as given in ChEMBL document CHEMBL3988442, “University of Dundee, Small-Polar-MMV Screening Library” (2021).
# Among all 38,000 compounds or so, about 1,200 (3.2%) showed an effect of 50% or more. The median lay at about -58%. For the sample, strong results were picked, then their nearest neighbours and some compounds at random.
# System: Plasmodium falciparum
# Experiment: Calibr Malaria Delayed Death Assay SOP
# Type: functional, organism-based
# Set-up: scale not given: in the data most compounds retested in dose-response had high values
# Conditions: concentration 4.99e-06 (unit not given; other assays of the set use mol/L)
row,Structure (SMILES),Percent Effect [%]
1,COc1cc(C)sc1C(=O)NCCC(=O)N(C)c1ccccc1,32.05
2,O=C(c1ccoc1)N1CC[C@H]2C[C@@H](c3ccncn3)O[C@@H]2C1,-72.56
3,CN(Cc1ccccc1-n1cccn1)c1nc(N)nc2c1CCNCC2,-16.16
4,COc1ccccc1CCNC(=O)NCC(=O)Nc1cccnc1,-188.8
5,COc1ccc2c(ccn2CCC(=O)N[C@H](C(=O)O)C(C)C)c1,-46.34
6,NCC1Cc2cccc(-c3nccc(N4CCC(O)CC4)n3)c2O1 (stereo not given),16.4
7,COc1cccc(CNC(=O)c2cc(C)nc(N3CCCC3)n2)c1,-64.99
8,O=C(NCCN1CCCCC1)C(c1ccccc1)N1CCCC1 (stereo not given),79.97
9,CCCn1ncc(CN(Cc2cccnc2)Cc2ccsc2)c1C,-140.4
10,Cc1c(C(=O)N2CCN(C)CC2)n(C)c2ccc(Cl)cc12,-1.924
11,O=c1cc(Cn2ccnc2)nc2n1CCCN(Cc1ccncc1)C2,-42.89
12,CC1(C)CC(N(Cc2cccnc2)Cc2cccc(F)c2)CC(C)(C)N1.O=C(O)CC(O)(CC(=O)O)C(=O)O,75.47
13,Cc1cnc(CN(C)Cc2cc3c(cc2OC(F)F)OCO3)o1,-25.68
14,CCOc1cccc2c1OCC(=O)N(c1ccc(N(C)C)cc1)C2,-248.2
15,O=C(O)C(F)(F)F.c1cnc(N2CCC3(CC2)CN(CC2CC2)c2ccccc23)nc1,85.9
16,COc1ccc(-c2c(C(C)C)nn3c(=N)c(C#N)n[nH]c23)cc1,-149.3
17,COc1nccc(N2CC[C@H](N3CCOCC3)[C@H](CCCO)C2)c1C#N,-24.24
18,Cc1ccoc1C(=O)N1C[C@@H](OCC2CCOCC2)[C@H]2OCCC[C@H]21,0.5559
19,COc1nccc(N2CC[C@@H](N3CCCCCC3)[C@H](O)C2)c1C#N,51.1
20,NCC1Cc2cc(-c3cncc(C(=O)N4CCOCC4)n3)cc(Cl)c2O1 (stereo not given),-15.5
21,Cc1cc2n(n1)CC(CNC1CCN(Cc3ccccc3C)CC1)CN2 (stereo not given),70.36
22,CCNc1ccnc(N2Cc3cnc(CC(C)C)nc3C2)n1,74.44

row,Structure (SMILES),Percent Effect [%]
1,O=C(NC[C@H]1C[C@@H]2CCN1C[C@@H]2CN1CCCCC1)Nc1ccccc1,-35.07
2,COCCN(Cc1ccccc1)C(=O)c1csc(-c2nnc[nH]2)n1,-56.87
3,COc1cc(C)sc1C(=O)NCCNc1ccccc1,14.03
4,CS(=O)(=O)CCCN(CCCO)C1CCc2ccccc21 (stereo not given),-127.8
5,C[C@@H]1CN(Cc2c[nH]c(CC3CCCC3)n2)CC[C@]1(C)O,-135.8
6,C[C@]1(O)CCN(Cc2cccnc2)C[C@@H]1Oc1cccc(F)c1,9.643
7,Cc1cnn(C2CN(CC(=O)NCc3ccccn3)C2)c1,-188.5
8,Cc1cnc(N2CCC3(CCN(CC4CC4)C3=O)CC2)nc1,-170.6
9,CC1CCCCN1C(=O)COCc1nc(-c2ccncc2)no1 (stereo not given),-64.65
10,CN1CCC(O)(CNCc2ccc(F)c(C(F)(F)F)c2)CC1,82.66
11,COc1ccccc1CN1C[C@@H]2COC[C@]2(COc2cccnc2)C1.O=C(O)C(F)(F)F.O=C(O)C(F)(F)F,52.99
12,CNCC(=O)NC1CC(C)(C)Cc2nc(C(C)(C)C)ncc21 (stereo not given),3.513
13,COc1ccc(NC(=O)C(c2cccc(F)c2)N2CCOCC2)cc1 (stereo not given),-6.296
14,Cc1cnn(CC(=O)N(CC2CN(C)CCO2)c2nccs2)c1 (stereo not given),-66.52
15,O=C(NCCNc1cccnc1)C(c1cccnc1)N1CCCC1 (stereo not given),-14.56
16,CN(Cc1ccncc1)C1COC2(CCN(Cc3nccn3C)CC2)C1.O=C(O)C(F)(F)F.O=C(O)C(F)(F)F.O=C(O)C(F)(F)F (stereo not given),-27.83
17,CN(C)CC(=O)N1CCC2(CCc3ccc(-c4ccncc4)cc32)CC1.O=C(O)C(F)(F)F.O=C(O)C(F)(F)F,-49.14
18,Fc1cccc(C2(CNC3CCSC3)CCOCC2)c1 (stereo not given),-47.45
19,O=C(NCc1ccc(Cl)cc1Cl)NCC1(O)CCSC1 (stereo not given),0.496
20,Cc1cc(C)c2cc(CNCc3cccnc3)c3nn(C)c(=O)n3c2c1,28.22
21,Cc1cc2n(n1)CC(CNC1CCN(CCc3ccccc3)CC1)CN2 (stereo not given),67.68
22,Cc1cc(C(C)(O)CNC(=O)CCn2ccnc2C(C)C)c(C)o1 (stereo not given),-18.43

row,Structure (SMILES),Percent Effect [%]
1,CC(C)Cc1ncc2c(n1)CN(c1cc(NC3CC3)nc(N)n1)C2,-26.11
2,Nc1cc(C(=O)NC2CCCN(CCCc3ccccc3)C2)ccn1 (stereo not given),-86.42
3,Cc1cc(NCCN)nc(-c2ccccc2O)n1,78.32
4,CN(C)C(=O)CCc1cncc(C2CCCN2Cc2ccccn2)n1 (stereo not given),-28.93
5,COCC1COCCC12CCN(S(=O)(=O)c1ccc(C)cc1)CC2 (stereo not given),-77.98
6,CC(Cn1cccn1)NCc1csc(Cc2ccccc2)n1 (stereo not given),5.726
7,CCCn1ncc(CN(CCN(C)C)Cc2ccsc2)c1C,54.25
8,CC(C)C(=O)NS(=O)(=O)CCc1ccccc1,-111.2
9,Cc1ccc([C@H]2CN(C(=O)C3CCC3)C[C@@H]2N)o1,-3.638
10,Cc1ncc(C(=O)N2CCCCC2c2nc3cc(F)ccc3[nH]2)c(O)n1 (stereo not given),-22.18
11,NCC1Cc2cc(-c3nccc(N4CCC(O)CC4)n3)cc(Cl)c2O1 (stereo not given),79.64
12,CC(C)c1cc(C(=O)N2C[C@H]3CC[C@@H]2CN(Cc2ccccn2)C3)no1,-200.1
13,Cc1noc(C(C)C)c1C(=O)N1CCOCC1CC(=O)c1ccco1 (stereo not given),-42.91
14,CC(C)C(C(=O)N1CCCN(c2cccnn2)CC1)n1cncn1 (stereo not given),-14.43
15,COc1ccc(CN2CC[C@@H](O)[C@@H]2Cc2ccccc2)cc1.O=C(O)C(F)(F)F,80.27
16,O=C(CCO)N1CCC2(CCc3ccc(-c4ccoc4)cc32)CC1,-85.78
17,CCn1ncc2c1C(COC)CN(Cc1nccs1)C2 (stereo not given),-17.13
18,c1[nH]c(CC2CCCC2)nc1CN1CCCC2(CCOC2)C1 (stereo not given),81.53
19,Fc1cccc(C2(CNC3CCOC4(CCOCC4)C3)CCOCC2)c1 (stereo not given),39.6
20,COc1ccc(-n2ccc(C(=O)NCCN3CCCC(C)C3)n2)cc1 (stereo not given),4.937
21,O=C1NCCN1C1CCN(c2ccnc(-c3ccccc3)n2)CC1,-68.77
